Test [1] can be described thus: NS1 protein of Zika virus - qHTS assay to identify small molecule inhibitors in human HEK 293 cells (AID 1347053). Note: series mostly up to about 46 µM; nearly all actives have a fitted effect of over 55% in size. An outline of the steps:
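HEK 293; 20 h pre-culture, 37 C/5% CO2; cpd 1 h pre-infection; ZIKV MR766, MOI = 0.5, 24 h, 37 C; TR-FRET NS1 readout (two anti-NS1 Abs); norm. to no-virus vs infected.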
(Quantitative high-throughput screening tests each substance at several concentrations.)

For test [2], the target named is T1, Tyrosine-protein phosphatase non-receptor type substrate 1 (Homo sapiens) + Leukocyte surface antigen CD47 (Homo sapiens) (UniProt P78324+Q08722). Description: CD47-SIRPalpha protein protein interaction - Alpha assay qHTS validation (AID 1347059).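 Note: bead proximity luminescence from CD47 binding SIRPalpha after compound preincubation with SIRPalpha.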 An outline of the steps: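 Binding is measured by AlphaScreen proximity: Ni-NTA acceptor beads capture His-CD47, streptavidin donor beads capture biotin-SIRPalpha. Each of three additions (SIRPalpha with compound, CD47, beads) incubates 30 min at room temperature protected from light.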
T1 sequence (P78324 whole entry, looked up): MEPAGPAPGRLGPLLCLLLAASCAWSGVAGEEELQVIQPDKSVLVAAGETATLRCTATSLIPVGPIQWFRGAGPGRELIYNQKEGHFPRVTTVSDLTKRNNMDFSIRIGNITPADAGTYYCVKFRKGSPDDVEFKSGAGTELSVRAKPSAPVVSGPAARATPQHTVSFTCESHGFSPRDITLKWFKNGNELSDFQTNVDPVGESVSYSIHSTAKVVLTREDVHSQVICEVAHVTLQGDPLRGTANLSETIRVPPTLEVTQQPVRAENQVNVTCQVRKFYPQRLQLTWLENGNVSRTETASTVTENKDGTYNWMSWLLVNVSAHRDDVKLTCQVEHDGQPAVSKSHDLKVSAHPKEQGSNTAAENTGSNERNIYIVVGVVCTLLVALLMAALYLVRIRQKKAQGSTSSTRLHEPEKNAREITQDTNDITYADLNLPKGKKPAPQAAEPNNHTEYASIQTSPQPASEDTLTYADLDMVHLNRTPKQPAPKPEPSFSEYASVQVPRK
T1 sequence (Q08722 whole entry, looked up): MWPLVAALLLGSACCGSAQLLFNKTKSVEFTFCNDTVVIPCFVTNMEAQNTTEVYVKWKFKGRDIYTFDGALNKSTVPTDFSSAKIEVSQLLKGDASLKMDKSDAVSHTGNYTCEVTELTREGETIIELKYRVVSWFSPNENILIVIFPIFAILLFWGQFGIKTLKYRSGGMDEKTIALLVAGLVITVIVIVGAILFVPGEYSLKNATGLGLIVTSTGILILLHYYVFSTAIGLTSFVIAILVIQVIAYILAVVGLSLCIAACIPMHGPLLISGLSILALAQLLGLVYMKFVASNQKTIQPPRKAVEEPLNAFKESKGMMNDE

In test [3] the target is Parathyroid hormone/parathyroid hormone-related peptide receptor (Homo sapiens) (UniProt Q03431). As to the kind of experiment: qHTS for PTHR1 Agonists: Optimization Screen against the NCGC LOPAC library (AID 1347079).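 Note: GloSensor cAMP luminescence in HEK-293 GP2 cells expressing human PTHR1 with IBMX.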 In outline: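 Agonist readout: GloSensor cAMP luminescence, read after 15 min at room temperature. HEK-293-derived GP2 line carries PTHR1; compounds tested as a titration for 1 hr at 37C in presence of IBMX. M-PTH (1-15) served as control.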
Chain of Parathyroid hormone/parathyroid hormone-related peptide receptor (Homo sapiens) (Q03431 whole entry, looked up): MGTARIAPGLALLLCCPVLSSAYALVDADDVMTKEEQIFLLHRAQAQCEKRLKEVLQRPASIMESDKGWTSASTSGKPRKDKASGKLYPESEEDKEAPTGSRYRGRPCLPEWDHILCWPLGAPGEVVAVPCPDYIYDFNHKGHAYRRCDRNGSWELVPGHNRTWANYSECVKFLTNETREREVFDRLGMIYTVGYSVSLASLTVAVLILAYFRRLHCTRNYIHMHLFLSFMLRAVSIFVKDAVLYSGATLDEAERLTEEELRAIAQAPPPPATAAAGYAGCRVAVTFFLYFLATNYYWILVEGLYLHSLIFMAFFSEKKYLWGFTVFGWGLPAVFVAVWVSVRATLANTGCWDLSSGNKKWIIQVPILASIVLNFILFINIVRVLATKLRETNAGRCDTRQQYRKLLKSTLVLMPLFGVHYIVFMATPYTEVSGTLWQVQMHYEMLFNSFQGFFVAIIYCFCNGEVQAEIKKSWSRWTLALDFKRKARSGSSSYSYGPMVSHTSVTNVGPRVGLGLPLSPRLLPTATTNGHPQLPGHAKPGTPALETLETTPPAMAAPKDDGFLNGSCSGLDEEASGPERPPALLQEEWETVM

Test [4] can be described thus: qHTS of pediatric cancer cell lines to identify multiple opportunities for drug repurposing: Primary screen for TC32 cells (AID 1347089). Note: nearly all actives have a fitted effect of over 60% in size. An outline of the steps:
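Luminescent CellTiter-Glo read-out of metabolically active TC32 cells after 48 h compound exposure. Primary: MIPE 11-point, 0.78 nM–46 µM; NPC 8-point, 0.59 nM–46 µM. Confirmatory: 11-point dilutions.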

Test [5] is described as follows: qHTS of pediatric cancer cell lines to identify multiple opportunities for drug repurposing: Primary screen for SJ-GBM2 cells (AID 1347091). Note: potency is the fitted concentration of half-maximal effect. In outline:
(§1)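 Cell viability, CellTiter-Glo luminescence; 500-1,000 cells/well, 8- or 11-point titration, 48 h compound exposure at 37 degrees C, 5% CO2. Controls: DMSO neutral, bortezomib 2.3 µM final as positive.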

Test [6] is described as follows: qHTS of pediatric cancer cell lines to identify multiple opportunities for drug repurposing: Primary screen for NB-EBc1 cells (AID 1347095). Note: potency is the fitted concentration of half-maximal effect. An outline of the steps:
(§2)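 500-1,000 cells/well; 5 h pre-incubation 37 °C/5% CO2; compound pinned; 48 h; CellTiter-Glo, 15 min RT; luminescence. MIPE 11-pt from 0.78 nM, NPC 8-pt from 0.59 nM final. Bortezomib 2.3 µM final as positive control.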

A short description of test [7]: qHTS of pediatric cancer cell lines to identify multiple opportunities for drug repurposing: Primary screen for U-2 OS cells (AID 1347096). Note: nearly all actives have a fitted effect of over 50% in size. Note: potency is the fitted concentration of half-maximal effect. An outline of the steps:
(§3)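 Cells (500-1,000/well) rested 5 h, then received compounds for 48 h; metabolically active cells were measured by CellTiter-Glo luminescence. Final concentrations spanned up to 46 µM (MIPE, 11-point) or 0.59 nM-46 µM (NPC, 8-point) in primary screens, 11-point in follow-ups.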

The nature of test [8]: qHTS of pediatric cancer cell lines to identify multiple opportunities for drug repurposing: Primary screen for Saos-2 cells (AID 1347097). Note: nearly all actives have a fitted effect of over 40% in size. Note: potency is the fitted concentration of half-maximal effect. An outline of the steps:
as §2

Test [9] is described as follows: qHTS of pediatric cancer cell lines to identify multiple opportunities for drug repurposing: Primary screen for LAN-5 cells (AID 1347100). Note: potency is the fitted concentration of half-maximal effect. An outline of the steps: as §3
Test [10] is described as follows: qHTS of pediatric cancer cell lines to identify multiple opportunities for drug repurposing: Primary screen for BT-12 cells (AID 1347101). Note: nearly all actives have a fitted effect of over 25% in size. In outline: as §3
The nature of test [11]: qHTS of pediatric cancer cell lines to identify multiple opportunities for drug repurposing: Primary screen for Rh18 cells (AID 1347102). Note: nearly all actives have a fitted effect of over 65% in size. In outline: as §3
Test [12] in a line: qHTS of pediatric cancer cell lines to identify multiple opportunities for drug repurposing: Primary screen for OHS-50 cells (AID 1347103). Note: nearly all actives have a fitted effect of over 40% in size. Note: potency is the fitted concentration of half-maximal effect. An outline of the steps: as §3
A short description of test [13]: qHTS of pediatric cancer cell lines to identify multiple opportunities for drug repurposing: Primary screen for DAOY cells (AID 1347090). Note: nearly all actives have a fitted effect of over 55% in size. Note: potency is the fitted concentration of half-maximal effect. An outline of the steps: as §1
Test [14] can be described thus: qHTS of pediatric cancer cell lines to identify multiple opportunities for drug repurposing: Primary screen for A673 cells (AID 1347092). Note: nearly all actives have a fitted effect of over 45% in size. Note: potency is the fitted concentration of half-maximal effect. In outline: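 A673 cells (500-1,000 cells/well in growth media) were pre-incubated 5 h at 37 degrees C, then exposed to compounds for 48 h. Viability was read as CellTiter-Glo luminescence; concentration-response curves came directly from the primary screen.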

A short description of test [15]: qHTS of pediatric cancer cell lines to identify multiple opportunities for drug repurposing: Primary screen for SK-N-MC cells (AID 1347093). Note: potency is the fitted concentration of half-maximal effect. In outline: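 Metabolically active cells were quantified by ATP-dependent luminescence (CellTiter-Glo, 15 min at room temperature) following 48 h treatment. Cells had been plated at 500-1,000 per well and settled for 5 h beforehand.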

Test [16] can be described thus: qHTS of pediatric cancer cell lines to identify multiple opportunities for drug repurposing: Primary screen for BT-37 cells (AID 1347094). Note: potency is the fitted concentration of half-maximal effect. An outline of the steps: as §2
Test [17] addresses T1, Tyrosine-protein phosphatase non-receptor type substrate 1 (Homo sapiens) + Leukocyte surface antigen CD47 (Homo sapiens). Description: CD47-SIRPalpha protein protein interaction - HTRF assay qHTS validation (AID 1347058; active = well fitted curve in the direction sought with a large enough effect in the signal ratio, not every such curve was filed as active; the % refers to the signal ratio;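 note: recombinant soluble extracellular CD47 with His tag and biotinylated SIRPalpha domains; series mostly up to about 38 µM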). An outline of the steps: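 TR-FRET read (Ch1/Ch2 ratio) of soluble extracellular CD47 and Avi-biotinylated SIRPalpha domains in PBS pH 7.4 with 0.05% IGEPAL; 7-point compound titration. Sequential 30 min room-temperature steps; non-biotinylated SIRPalpha as control inhibitor.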

Test [18] can be described thus: qHTS of pediatric cancer cell lines to identify multiple opportunities for drug repurposing: Primary screen for SK-N-SH cells (AID 1347098). Note: nearly all actives have a fitted effect of over 65% in size. Note: potency is the fitted concentration of half-maximal effect. In outline: as §3
Test [19] is described as follows: qHTS of pediatric cancer cell lines to identify multiple opportunities for drug repurposing: Primary screen for NB1643 cells (AID 1347099). Note: nearly all actives have a fitted effect of over 50% in size. Note: potency is the fitted concentration of half-maximal effect. In outline:
as §2

Consider nine compounds from PubChem BioAssay (NCATS).

Values joined by “and” are separate entries in the source; they are usually repeats but may differ in a detail not shown here. Equal values may be shown once. Records with an inconclusive call do not appear. Active and inactive are the calls of the source. Unless noted, calls come from the whole dose curve; as a rule, active = well fitted curve in the direction sought with a large enough effect; inconclusive = small, poorly fitted or top-dose-only effect, or another doubt; inactive = no such curve, though single readings can be large; an effect the other way counts as inactive or inconclusive.

As to `NC(N)=NC(=O)c1nc(Cl)c(N)nc1N`, the Potency result in [1], in test [4], in test [5], in test [6], in [7] and in [8] was “inactive” throughout. In addition, the Potency result in [9], in [10], in test [11] and in test [12] was “inactive” each time. In addition, the result in [2] and in test [3] was inactive.

In the case of `CC(C=CC1=C(C)CCCC1(C)C)=CC=CC(C)=CC(=O)O`, the Potency entry in test [1], in test [4], in test [5], in test [16], in test [6] and in test [7] was “inactive” in each case. Besides, the Potency entry in test [9] and in test [11] was “inactive” in each case. Further, the Potency in test [13] was 7.43 µM (active); in [14] it was 14.8 µM (active) and 296 nM (active); in [15] it was 8.33 µM (active) and 1.48 µM (active); in test [12], 344 nM (active).

Take `CCOC(=O)N1CCC(=C2c3ccc(Cl)cc3CCc3cccnc32)CC1`: the Potency entry in [1], in test [4] and in test [7] was “inactive” each time. For the same compound, the result in test [17], in [2] and in [3] was inactive. For the same compound, the Potency was 23.5 µM (active) in test [5]; 23.5 µM (active) and 26.6 µM (active) in test [14]; 20.9 µM (active) in test [6]; 30.7 µM (active) in test [18]; 24.3 µM (active) and 21.9 µM (active) in [12].

As for `NC(=O)c1ccc(-c2nc(-c3ccc4c(c3)OCO4)c(-c3ccccn3)[nH]2)cc1`, the Potency result in [1], in test [4], in [13], in test [5], in test [14] and in [15] was “inactive” each time. In addition, the Potency entry in [6], in [7], in [8], in [18], in [19] and in test [9] was “inactive” throughout. The Potency result in [11] and in test [12] was “inactive” in each case.

For the compound `O=C(O)[C@@H](c1ccc(OCc2ccc3ccccc3n2)cc1)C1CCCC1`, the Potency result in test [1], in [4], in test [13], in test [5], in [14] and in [15] was “inactive” each time. Moreover, the Potency result in test [16], in [7], in [8], in [9], in test [10] and in test [11] was “inactive” each time.

As to `N=c1nc(N2CCCCC2)cc(N)n1O`, the Potency result in test [1], in test [4], in test [13], in test [5], in test [6] and in test [7] was “inactive” throughout. Further, the Potency entry in test [8], in [19], in test [9], in [10], in [11] and in test [12] was “inactive” each time. Moreover, the outcome in test [3] was inactive.

For the compound `Cc1ccc(N(CC2=NCCN2)c2cccc(O)c2)cc1`, the Potency result in test [1], in test [4], in test [13], in test [5], in test [6] and in [7] was “inactive” throughout. Besides, the Potency result in [19], in test [9] and in test [11] was “inactive” in each case. In addition, the outcome in test [3] was inactive. In addition, the Potency in test [14] is 18.7 µM (active) and 16.8 µM (active); in [12] it was 27.3 µM (active) and 30.9 µM (active).

On to `CC(c1cc2ccccc2s1)N(O)C(N)=O` (stereo not drawn), for which the Potency result in [1], in test [4], in [13], in [5], in test [14] and in [15] was “inactive” each time. For the same compound, the Potency entry in [16], in test [6], in [7], in test [19], in test [9] and in test [10] was “inactive” throughout. Further, the Potency result in test [11] and in test [12] was “inactive” throughout.

For `CS(=O)(=O)c1cccc(CNc2nc(Nc3ccc4c(c3)CCC(=O)N4)ncc2C(F)(F)F)c1`, the Potency entry in [1] was “inactive”. Moreover, the result in test [2] was inactive. The Potency was 10.5 µM (active) in test [5]; 14.8 µM (active) in test [14]; 7.43 µM (active) in [15]; 27.3 µM (active) in test [16]; 14.8 µM (active) in test [6]; 18.7 µM (active) in [7]. For the same compound, the Potency was 16.6 µM (active) in test [8]; 24.1 µM (active) in test [18]; 16.6 µM (active) in test [19]; 3.32 µM (active) in test [9]; 6110 nM (active) in test [12].
